Reference: PubChem BioAssay (NCI)
The panel holds about 83,000 compounds, 20% with a hit somewhere; the sample as a whole holds those more often.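 Assay: single dose, 48 h. Readout: percent growth (0 = no net growth; negative = cell death). Active: <10.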 A number with no mark means an inactive call. Active and inactive are the calls of the source.

Key:
Assay in all cases: NCI-60 one-dose screen, 48 h (100 = growth as untreated, 0 = no growth, -100 = all killed)
Conditions in all cases: 10 µM unless noted
SR leukemia = tested on: SR leukemia
OVCAR-8 ovarian = tested on: OVCAR-8 ovarian
OVCAR-5 ovarian = tested on: OVCAR-5 ovarian
OVCAR-4 ovarian = tested on: OVCAR-4 ovarian
SK-OV-3 ovarian = tested on: SK-OV-3 ovarian
IGROV1 ovarian = tested on: IGROV1 ovarian
OVCAR-3 ovarian = tested on: OVCAR-3 ovarian
HS 578T breast = tested on: HS 578T breast
NCI/ADR-RES ovarian = tested on: NCI/ADR-RES ovarian
T-47D breast = tested on: T-47D breast
BT-549 breast = tested on: BT-549 breast
MDA-MB-435 melanoma = tested on: MDA-MB-435 melanoma
SW-620 colon = tested on: SW-620 colon
MCF7 breast = tested on: MCF7 breast
HCT-116 colon = tested on: HCT-116 colon
HCC-2998 colon = tested on: HCC-2998 colon
KM12 colon = tested on: KM12 colon

SMILES	growth (SR leukemia)	growth (OVCAR-8 ovarian)	growth (OVCAR-5 ovarian)	growth (OVCAR-4 ovarian)	growth (SK-OV-3 ovarian)	growth (IGROV1 ovarian)	growth (OVCAR-3 ovarian)	growth (HS 578T breast)	growth (NCI/ADR-RES ovarian)	growth (T-47D breast)	growth (BT-549 breast)	growth (MDA-MB-435 melanoma)	growth (SW-620 colon)	growth (MCF7 breast)	growth (HCT-116 colon)	growth (HCC-2998 colon)	growth (KM12 colon)
CCN(CC)CCNC(=O)c1cn2ncnc(Oc3ccc(NC(=O)Nc4ccc(Cl)c(C(F)(F)F)c4)cc3)c2c1C	-56.4% (active)	-42.5% (active)	-62.7% (active)	-8.97% (active)	-85.9% (active)	-53.1% (active)	-70.9% (active)	-44.4% (active)	61%	-64.3% (active)	-32.5% (active)	-81.4% (active)	-85.6% (active)	-84.4% (active)	-95.3% (active)	-95.8% (active)	-80.4% (active)
CN1CCN(CC(=O)N2c3cccc4cccc(c34)N(C(=O)CN3CCN(C)CC3)C2c2cn(-c3ccccc3)nc2-c2cccc([N+](=O)[O-])c2)CC1	-17.2% (active)	-8.45% (active)	20.5%	-21.8% (active)	-14.4% (active)	4.75% (active)	-57.6% (active)	28.6%	72.4%	-75.8% (active)	71.2%	-42.6% (active)	-26.4% (active)	-71.1% (active)	-58.2% (active)	-52.9% (active)	26%
COc1ccc(C(=O)COC(=O)[C@H](C[Se][Se]C[C@H](NC(=O)c2ccc(Br)cc2F)C(=O)OCC(=O)c2ccc(OC)cc2)NC(=O)c2ccc(Br)cc2F)cc1	-17.1% (active)	-64.2% (active)	-68.2% (active)	-87.9% (active)	-91.9% (active)	-86.1% (active)	-86.3% (active)	-6.55% (active)	-60% (active)	-33.1% (active)	-89.6% (active)	3.85% (active)	-59.7% (active)	-57.3% (active)	–	-64.1% (active)	-81.6% (active)
Cc1c(C(=O)/C=C/Nc2c(Cl)cc(S(N)(=O)=O)cc2Cl)sc2nc3ccccc3n12	110%	101%	106%	116%	111%	111%	107%	105%	110%	97.8%	102%	103%	101%	102%	105%	124%	101%
c1ccc2c(c1)Nc1ccncc1S2	200%	101%	89.5%	93.1%	112%	99.4%	119%	102%	107%	95.3%	75%	121%	92.5%	100%	82%	–	103%
Cc1[nH]c(C(=O)Nc2ccc(C(=O)NCCN)cc2OC(C)C)c(Cl)c1Cl	-51.3% (active)	9.08% (active)	89.4%	-12.2% (active)	90.5%	64.1%	-6.76% (active)	35.1%	91%	-1.29% (active)	103%	-17.6% (active)	-89% (active)	5.44% (active)	-50.1% (active)	-41.7% (active)	8.19% (active)
COc1ccc(C2NC(=O)C(C#N)c3c2sc2c(F)cccc32)c(OC)c1 (stereo unspecified)	13.9%	62.3%	98.9%	53.7%	50.8%	52.7%	13.8%	21.4%	16.7%	61.7%	72.1%	-28.7% (active)	32.3%	24.5%	23.8%	88.3%	32%
Nc1nc2ccccc2c2c(=O)c3cc(F)ccc3sc12	101%	106%	102%	101%	108%	103%	113%	101%	97.5%	84.3%	106%	98.6%	107%	34.4%	99.4%	–	99%
CC1CN(C2CCCCC2)C(=S)N(c2ccccc2)C1=O (stereo unspecified)	98.7%	118%	104%	97.2%	116%	105%	112%	109%	102%	103%	108%	105%	103%	96.1%	101%	100%	97.3%
NC(=O)C1(Nc2ccc(Br)cc2)CCCC1	84.3%	102%	96.7%	115%	103%	108%	113%	111%	111%	98.9%	104%	105%	106%	92.2%	105%	116%	109%
O=C(Nc1ccc(Cl)cc1F)c1cc(Cl)ccc1O	-21.2% (active)	8.56% (active)	19.7%	17.9%	9.05% (active)	8.98% (active)	2.51% (active)	-13.9% (active)	3.01% (active)	0.896% (active)	-25.3% (active)	-11.4% (active)	5.92% (active)	2.27% (active)	-25.5% (active)	8.54% (active)	-23.6% (active)
NCCCNc1nc2ccc(Cl)cc2c2c(=O)c3cc(F)ccc3sc12	-27.4% (active)	57.3%	83.5%	11.3%	89.4%	52.8%	8.74% (active)	65.9%	65.9%	76.3%	106%	30.8%	-79% (active)	47.2%	-47.8% (active)	-40.8% (active)	11.8%
Cc1ccc(C(CC(=O)O)c2c(C)[nH][nH]c2=O)cc1 (stereo unspecified)	99%	101%	106%	111%	97.7%	105%	109%	109%	102%	86.6%	103%	–	108%	100%	107%	108%	101%
O=C(Nc1ccc(-c2nc(-c3cccc(OCCN4CCOCC4)c3)c(-c3ccnc(Br)c3)[nH]2)cc1)c1ccccc1	-11.6% (active)	41.5%	35.4%	55.2%	-25.6% (active)	43.4%	44.2%	-41% (active)	53.4%	27.6%	45%	–	2.49% (active)	-46% (active)	–	11.3%	0.737% (active)
CCc1cccc2c1S/C(=C/c1ccc(Cl)cc1)C2=O	79%	101%	100%	93.5%	85.7%	65.6%	104%	88%	101%	68.2%	112%	–	94.5%	52.1%	91.8%	110%	98.2%
COc1cc2cc(Oc3ccc(NC(=O)Nc4ccc(Cl)c(C(F)(F)F)c4)cc3)c(C)nc2cc1OCCN1CCOCC1	-1.99% (active)	13.4%	55.6%	31.6%	31%	34.7%	16.5%	72.6%	11.4%	22.6%	–	15.5%	15.1%	4.87% (active)	10.3%	36.9%	14.9%
Cc1cccc2c3c(sc12)C(c1ccc(Cl)cc1)C(C#N)=C(N)O3 (stereo unspecified)	15.8%	22.2%	23.3%	58.4%	60.1%	23.8%	-17.3% (active)	15.9%	9.13% (active)	45.9%	17.9%	–	26.9%	9.7% (active)	14.2%	18.3%	9.62% (active)
COc1cccc(-c2nc(-c3ccc(NC(=O)OC(C)C)cc3)[nH]c2-c2ccnc(Br)c2)c1	-2.3% (active)	27.3%	53.7%	32.9%	33.3%	35.5%	26.2%	-17.2% (active)	27.7%	6.55% (active)	48%	–	34.2%	10.5%	13.2%	39.5%	17%
